A selection: hits, their analogues and other compounds. The true share with any hit is near 12%.
Marburg entry inh: Marburg virus entry inhibition | Marburg virus pseudotyped entry inhibition, cell reporter | Potency, µM (top dose mostly 37.8 µM), actives largely listed as inhibitors | 300,000 tested, 1.8% active | AID 540276; calls by dose curve; tested in HEK293 cells
Lassa entry inh: blocks Lassa virus binding to or entry into cells; 300,000 tested, 1.2% active; Lassa virus pseudotype entry inhibition, cell reporter; Potency, µM (doses to about 37.9 µM), actives largely listed as inhibitors; AID 540256; calls by dose curve; tested in HEK293 cells; further: nearly all actives have a fitted effect of over 50% in size
Shiga toxin inh: blocks Shiga toxin action in Vero cells; 290,000 tested, 9.2% active; inhibition, % at 38.7 µM; Vero cells, Shiga toxin protein synthesis inhibition reporter; AID 2315; in the data active means inhibition mostly above about 28%, no sharp cut-off; inactive means mostly below about 43%
CHX counter: counter-screen for Shiga toxin inhibitors: cycloheximide protein synthesis inhibition | cell reporter, cycloheximide protein synthesis inhibition counterscreen | max response, % | 300,000 tested, 12% active | AID 2314; in the data active means max response mostly above about 13%, no sharp cut-off; inactive means mostly below about 14%; further: read at 38.3 µM for the half of the compounds with a filed dose
A number is an active result.

`Cc1cc(/C=N/NC(=O)C(=O)NCc2ccccn2)c(C)n1-c1ccccc1` gave Marburg entry inh inactive, Lassa entry inh inconclusive, Shiga toxin inh 46 and CHX counter 28.
For O=C1CCN(C(=O)CCCn2c(=O)oc3ccccc32)CC1 the results were Marburg entry inh inactive, Lassa entry inh inactive, Shiga toxin inh inactive and CHX counter inactive.
`Cc1ccc(NCc2ccco2)cc1C` gave Shiga toxin inh 70.1 and CHX counter 27.3.
CC(C)Nc1nc(Cl)nc(Nc2ccccc2)n1 was read as Marburg entry inh inconclusive, Lassa entry inh inactive, Shiga toxin inh 53 and CHX counter 39.
For O=C(Nc1ccc(-c2nc3cccnc3s2)cc1)c1ccc(Cl)nc1 the results were Marburg entry inh inactive, Lassa entry inh inactive, Shiga toxin inh 67.7 and CHX counter 34.0.
Cc1ccc(NC(=O)c2ccc3c(c2)nnn3C)cc1 was read as Marburg entry inh inactive, Lassa entry inh inactive, Shiga toxin inh 35 and CHX counter inactive.
`C/C(=C1/C(=O)N(c2ccc([N+](=O)[O-])cc2)N=C1c1ccccc1)N(C)C` gave Shiga toxin inh inactive and CHX counter 25.
`N#CCC(=O)Nc1ccc(C(=O)NNC(=S)NC2CCCCC2)cc1` gave Marburg entry inh inactive and Lassa entry inh inactive.
Nc1ccc2c(=O)[nH][nH]c(=O)c2c1 was read as Marburg entry inh inactive and Lassa entry inh inactive.
Screening Cc1cc(C)cc(NC(=O)CSc2nc3ccccc3nc2N2CCCC2)c1 returned Shiga toxin inh inactive and CHX counter inactive.
CCN1CCN(C(=O)c2cc3ccc(OC)cc3[nH]2)CC1 was read as Shiga toxin inh 60.2 and CHX counter 30.5.
For Cc1ccc(S(=O)(=O)N2CCN(c3ncnc4scc(-c5ccccc5)c34)CC2)cc1 the results were Marburg entry inh inconclusive and Lassa entry inh 11µM.
Cc1ccc(NC(=O)CSc2nnc3scc(-c4ccccc4)n23)cc1 was read as Marburg entry inh inactive and Lassa entry inh inactive.
For Cc1c(C(=O)Nc2ccccc2)oc2c1C(=O)CC(C)(C)C2 the results were Marburg entry inh inactive, Lassa entry inh inactive, Shiga toxin inh 82 and CHX counter 33.
Screening O=C(O)CN1C(=O)/C(=C/c2ccc(SCc3ccccc3)o2)SC1=S returned Shiga toxin inh inactive and CHX counter inactive.
`Cc1ccc(OCCn2c(=O)oc3ccc(C)cc32)cc1` gave Marburg entry inh inactive, Lassa entry inh inactive, Shiga toxin inh inactive and CHX counter 20.
`O=S(=O)(Cc1cc(-c2ccc(Cl)cc2)no1)c1ccccc1` gave Marburg entry inh inactive, Lassa entry inh inactive, Shiga toxin inh 44 and CHX counter 38.
For CCOc1ccc(CN(C)CCc2ccccn2)cc1 the results were Marburg entry inh inactive, Lassa entry inh inactive, Shiga toxin inh inactive and CHX counter inactive.
`CC(C)CCN1CC(O)=C(c2nc3ccccc3[nH]2)C1=N` gave Marburg entry inh inactive, Lassa entry inh inactive, Shiga toxin inh inactive and CHX counter 17.
`NC(=O)CCC(NC(=O)c1ccc(Cl)cc1)C(=O)O` (stereo not given) gave Marburg entry inh inactive, Lassa entry inh inactive, Shiga toxin inh inactive and CHX counter inactive.
Screening O=C(Nc1ccc(F)cc1)Nc1ccc2c(c1)OCO2 returned Marburg entry inh inactive, Lassa entry inh inactive, Shiga toxin inh inactive and CHX counter inactive.
Oc1ccc(Cl)cc1C1=Nc2ccccc2N=C(c2ccccc2)C1 was read as Lassa entry inh inactive.
For Cn1c(=O)c2c(nc(SCCN3CCOCC3)n2Cc2ccccc2)n(C)c1=O the results were Marburg entry inh 1.12µM, Lassa entry inh inactive, Shiga toxin inh inactive and CHX counter inactive.
Screening CC(=O)Oc1ccc(C(=O)Nc2cc(C)on2)cc1 returned Shiga toxin inh 87.9 and CHX counter 29.6.
COc1ccc(/C=C(\C#N)C(=O)OCC(=O)Nc2ccc(-c3nc4ccc(C)cc4s3)cc2)cc1 was read as Marburg entry inh inconclusive, Lassa entry inh inconclusive, Shiga toxin inh 123 and CHX counter 28.
Screening COc1cc2c(cc1OC)C(c1ccccc1)N(C(=O)C(C)(C)C)CC2 (stereo not given) returned Shiga toxin inh inactive and CHX counter inactive.
For CCCCC(=O)Nc1cc(C(=O)NCCc2ccccc2)ccc1Cl the results were Marburg entry inh inconclusive, Lassa entry inh inactive, Shiga toxin inh inactive and CHX counter 17.7.
Screening COc1ccc(NC(=O)c2ccc(S(=O)(=O)C(F)F)cc2)c(OC)c1 returned Shiga toxin inh inactive and CHX counter inactive.
COc1ccc(OCCCn2c(=O)oc3ccc(C)cc32)cc1 was read as Marburg entry inh inactive and Lassa entry inh inactive.
